PubChem BioAssay (NCI)
Values joined by “and” are separate entries in the source; they are usually repeats but may differ in a detail not shown here. Identical values can stand only once. The panel holds about 83,000 compounds, 20% with a hit somewhere; the sample as a whole holds those more often.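 Single-dose data. Exposure time 48 hours. Values below 10 considered active.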 A number with no mark means an inactive call. Active and inactive are the calls of the source.

System: MDA-MB-468 breast
Experiment: NCI-60 one-dose screen, 48 h (100 = growth as untreated, 0 = no growth, -100 = all killed)
Conditions: 10 µM unless noted

Question: For `CC12CCC3C4CCC(=O)C=C4CCC3C1CC1CC(=O)OC12` (stereo not given), which growth is on record?
Answer: Its growth is 102%.

Question: How did the growth turn out when `CN(C)C(=S)SSC(=S)N(C)C` was run?
Answer: The growth was 96.6% and 108%.

Question: How did the growth turn out when `N#CC1=C(N)Oc2cc3c(cc2C1c1cccs1)OCO3` (stereo not given) was run?
Answer: The growth was 6.33% (active).

Question: `C#Cc1cccc(Nc2nc(Cl)nc3cc(NC(=O)CF)ccc23)c1` was tested. Which growth did it give?
Answer: The growth was 61.5%.

Question: For `CCc1ccccc1[C@@H]1C[C@]2(C)CCO[C@@H]2OO1`, which growth is on record?
Answer: Its growth is 102%.

Question: `CC1=C(CNO)C2=C(C)C3(CC3)[C@@](C)(O)C(=O)C2=C1` was tested. Which growth did it give?
Answer: Its growth is -62.9% (active).

Question: `CNC(=O)Oc1cc(C(C)C)ccc1Sc1ccc(C(C)C)cc1OC(=O)NC` was tested. Which growth did it give?
Answer: The growth was 56.5%.

Question: Which growth does the source give for `O=C1C=C(N2CC2)c2ccccc2C1=O` here?
Answer: The growth was 24.6%.

Question: With `O=C(/C=C/c1ccccc1)N[C@@H](CO)Cc1cnc[nH]1` as the compound, how does the growth read?
Answer: The growth was 102%.

Question: `CC12CCC3C(CC=C4CC(O)CCC43C)C1C/C(=C\N1CCOCC1)C2=O` (stereo not given) was tested. Which growth did it give?
Answer: Its growth is 106%.

Question: `O=Cc1cn(Cc2ccccc2)c2ccccc12` was tested. Which growth did it give?
Answer: The growth was 2.33% (active).

Question: With `CCC1(C(C)C)C(=O)NC(=S)NC1=O` as the compound, how does the growth read?
Answer: Its growth is 89.9%.

Question: With `COC(=O)C[Se]C(=O)c1ccccc1OC(C)=O` as the compound, how does the growth read?
Answer: Its growth is 34.8%.

Question: With `C[C@]12CC[C@H]3[C@@H](C[C@@H]4N=C(c5ccc(O)cc5)S[C@@]45C[C@H](O)CC[C@]35C)[C@@H]1CC[C@@H]2O` as the compound, how does the growth read?
Answer: Its growth is 81%.

Question: Which growth does the source give for `CC[C@]12C=CCN3CC[C@@]4(c5ccc(OC)cc5N(C)[C@H]4[C@@](O)(C(=O)OC)[C@@H]1OC(=O)CCCC[P+](c1ccccc1)(c1ccccc1)c1ccccc1)[C@@H]32` here?
Answer: Its growth is -63.9% (active).
